Glyco luc inh: blocks N-linked glycosylation in D54 reporter cells. D54 ERlucT glycosylation luciferase reporter, 24 h; percent of 100 nM tunicamycin response. reporter increase, % at 12.5 µM. 360,000 tested, 0.23% active. AID 588692;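 active = mean luciferase reporter signal, scaled so untreated is 0 and the glycosylation-blocking control 100, at or above a set limit in every replicate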;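 also: luciferase carries N-glycosylation sites so blocking glycosylation raises the light; 0% = median of neutral control wells and 100% = median of 100 nM tunicamycin wells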
NSD2 inh: NSD2 (human) methyltransferase inhibition; O96028; NSD2 peptide methylation, AlphaScreen, 120 min; inhibition, % at 12.5 µM; 310,000 tested, 0.54% active; in the data active = inhibition above about 50%
RAD52 inh: RAD52 (human) annealing inhibition; P43351; recombinant RAD52 DNA annealing, FRET fluorescence; inhibition, % at 18.7 µM; 360,000 tested, 0.46% active; AID 651710;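 active = every replicate showing at least 50% inhibition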
Target sequence (P43351 whole entry, looked up): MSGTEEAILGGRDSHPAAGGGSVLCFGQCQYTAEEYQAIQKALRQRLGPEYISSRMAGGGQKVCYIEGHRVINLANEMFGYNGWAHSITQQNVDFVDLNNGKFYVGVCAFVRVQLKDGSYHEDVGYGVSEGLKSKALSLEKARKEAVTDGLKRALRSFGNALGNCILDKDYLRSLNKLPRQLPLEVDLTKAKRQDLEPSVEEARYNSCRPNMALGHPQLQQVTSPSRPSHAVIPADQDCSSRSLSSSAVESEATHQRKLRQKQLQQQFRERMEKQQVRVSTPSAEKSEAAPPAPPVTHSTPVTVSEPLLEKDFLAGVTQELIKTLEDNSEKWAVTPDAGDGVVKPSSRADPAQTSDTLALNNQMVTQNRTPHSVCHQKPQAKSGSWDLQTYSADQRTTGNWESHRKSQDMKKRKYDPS
CASP6 VEID inh: caspase-6 (human) enzyme inhibition; 350,000 tested, 0.53% active; P55212; AID 686996; inhibition, % at 12.5 µM; purified caspase-6, Z-VEID-R110 cleavage fluorescence;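 active = mean inhibition across replicates at least about 35%, with every replicate also reaching that limit, limit read from the data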;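 also: 0% = median of neutral control wells and 100% = no fluorescence left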
RAD54 inh: inhibitors of human RAD54 branch migration; 360,000 tested, 0.14% active; inhibition, % at 10.4 µM; AID 602329; Q92698; RAD54 Holliday junction branch migration, FAM/BHQ fluorescence;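 active = mean normalized replicate activity at least 40 and at least half of replicates scoring 40 or more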;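 also: 0% = median of neutral control wells and 100% = median of positive control wells; inhibitors cause a drop in the FAM fluorescence signal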
AlphaScreen art: AlphaScreen assay artifact in NSD2 counter-screen; 1,500 tested, 9.4% active; AlphaScreen artifact counterscreen, preloaded methylated H4 peptide; shares compounds with NSD2 inh; AC35, µM (top dose mostly 10 µM), without a hit: at the highest dose activity change, negative = signal loss; AID 1053174; call rule not given here
* = called active by the depositor; i = inactive; ? = inconclusive; nt = no result shown; + = active, no number. Rows were chosen to be rich in hits. Some 1.2% of all compounds tested hit in one or more screens of this group.

SMILES | Glyco luc inh | NSD2 inh | RAD52 inh | CASP6 VEID inh | RAD54 inh | AlphaScreen art
O=C(/C=C/c1ccc([N+](=O)[O-])cc1)N1CCN(Cc2ccccc2)CC1 | -2 | -2 | -11 | 1 | 0 | nt
CCc1ccc(-c2cc(C(=O)Nc3c(C)n(C)n(-c4ccccc4)c3=O)c3ccccc3n2)s1 | 0 | 2 | -22 | 0 | nt | nt
CN(C)c1ccc(C=c2c3ccccc3n3c2cc(-c2ccc(Cl)cc2)[n+]3C)cc1 | ? | nt | 11 | -3 | nt | nt
Cc1c(C)n(Cc2ccccc2)c2ccc(C(=O)OCCCN(C)C)cc12 | -8 | 90* | 42 | -22 | nt | -11%
CCCN1C[C@@H](C)[C@@H](OC)CN(C)C(=O)c2ccc(NC(=O)C3CCC3)cc2OC[C@H]1C | nt | nt | -2 | -1 | 5 | nt
O=C(OCc1cccc2ccccc12)C1CC(=O)N(c2ccccc2)C1 (stereo not given) | 1 | 79* | -3 | -4 | 2 | -4%
CC(C)NC(=O)N1CC2(C1)[C@H](c1ccccc1)[C@@H](CO)N2C(=O)C1CC1 | nt | nt | -10 | 0 | nt | nt
COc1ccc(NC(=O)N(C)C[C@H]2Oc3c(NS(=O)(=O)c4ccc(Cl)cc4)cccc3C(=O)N([C@H](C)CO)C[C@@H]2C)cc1 | nt | nt | -10 | 1 | 4 | nt
O=C(O)CN1C(=O)/C(=C/c2ccc(SCc3ccccc3)o2)SC1=S | 4 | 54* | i | 52* | nt | -6%
CC(=O)NC1=NN(C(C)=O)C(C)(c2ccc(Br)cc2)S1 (stereo not given) | 4 | -1 | -3 | 2 | -6 | nt
CCOC(=O)c1ccc(S(=O)(=O)N2CCN(c3ccccn3)CC2)cc1 | -2 | 51* | 6 | -1 | -5 | -1%
CCc1nnc(NC(=O)c2ccc(COc3ccccc3)o2)s1 | -1 | 96* | nt | nt | -5 | 1%
CCCn1c2c(c(O)c(C(=O)NCCCN(CC)CC)c1=O)CCCC2 | -1 | 59* | nt | nt | -18 | -9%
CC(=O)NC1=NC(=O)/C(=C/c2cc(C)n(-c3cccc(C(=O)O)c3)c2C)S1 | 1 | 131* | i | 67* | nt | -11%
COC(=O)C[C@H]1C[C@@H]2c3cc(NC(=O)Nc4ccc(C(F)(F)F)cc4)ccc3O[C@@H]2[C@H](CO)O1 | nt | nt | 5 | nt | -8 | nt
CC1CCN(CCCOc2ccc(Cl)cc2Br)CC1 | -2 | 8 | 13 | -9 | -3 | nt
CC(=O)N1CC2(C1)[C@H](c1ccccc1)[C@@H](CO)N2CC1CCOCC1 | nt | nt | 0 | 1 | nt | nt
O=C(c1ccc(N2CCOCC2)c([N+](=O)[O-])c1)N1CCN(Cc2ccccc2)CC1 | 0 | 120* | -9 | 1 | 11 | -3%
CCN(CC)CCCN(Cc1cc2cc(OC)c(OC)cc2[nH]c1=O)C(=O)Nc1ccccc1 | 5 | 51* | nt | nt | 20 | 0%
CC(C)CC#Cc1ccc2c(c1)O[C@H](CN(C)C(=O)c1ccncc1)[C@@H](C)CN([C@H](C)CO)S2(=O)=O | nt | nt | 3 | 1 | -3 | nt
Cc1ccc(/C=C2\SC(=S)N(CCC(=O)N3CCCCC3)C2=O)cc1 | 18 | 0 | -6 | 10 | 27 | nt
CC(C)(C)CN1CCNC(=O)C1CC(=O)N1CCC(C(=O)N2CCOCC2)CC1 (stereo not given) | 0 | 79* | -12 | -4 | nt | -4%
CCNC(=O)C1CCCN(C(=O)c2ccccc2OC(F)(F)F)CC1 (stereo not given) | 1 | 60* | -5 | -1 | -9 | -3%
Nc1ncc(-c2ccccc2)n1CC1CCCO1 (stereo not given) | 3 | 123* | nt | nt | 10 | -6%
Cc1ccc(S(=O)(=O)Nc2cccc3c2O[C@H](CN(C)S(=O)(=O)c2cccs2)[C@@H](C)CN([C@@H](C)CO)C3=O)cc1 | nt | nt | -12 | 0 | -7 | nt
SMILES | Glyco luc inh | NSD2 inh | RAD52 inh | CASP6 VEID inh | RAD54 inh | AlphaScreen art
O=C(C[C@@H]1CC[C@@H](NC(=O)CN2CCOCC2)[C@H](CO)O1)NC1CCCCC1 | nt | nt | -9 | nt | -9 | nt
O=C(CC1(O)C(=O)Nc2cc(Cl)cc(Cl)c21)c1ccncc1 (stereo not given) | 2 | 97* | nt | nt | -6 | 5%
Cc1noc(C)c1NC(=O)Nc1ccc2c(c1)C(=O)N([C@H](C)CO)C[C@@H](C)[C@@H](CN(C)Cc1ccccc1)OCCCC[C@@H](C)O2 | nt | nt | 7 | 2 | 1 | nt
CC(/C=C1\SC(=S)N(CCCC(=O)Nc2ccc(C(=O)O)cc2)C1=O)=C\c1ccccc1 | -1 | 10 | nt | nt | 0 | nt
CC(C)Sc1nnc([C@H](Cc2c[nH]c3ccccc23)NC(=O)OC(C)(C)C)o1 | 1 | 54* | nt | nt | 1 | -7%
COc1ccc(/C=C2/C(=O)N(c3c(F)c(F)c(F)c(F)c3F)N=C2C)cc1 | 1 | 58* | -8 | 6 | -15 | 2%
N#Cc1cc(-c2ccccc2)nnc1Oc1ccccc1Cl | 1 | 71* | nt | nt | 1 | 1%
O=c1[nH]c(NCCO)c(N=Cc2ccccc2)c(=O)[nH]1 | 1 | 104* | -73 | -1 | 4 | 3%
CCN1CCN(S(=O)(=O)c2ccc(Cl)c(C(=O)Nc3nnc(C)s3)c2)CC1 | 2 | 1 | -13 | -3 | -11 | nt
O=C1C(=O)C(Cl)=C(Cl)C(Cl)=C1Cl | 1 | 91* | nt | nt | -10 | -12%

Screens from PubChem BioAssay.
